“And” between values parts separate entries of the source, which are not always exact repeats. Equal values may be shown once. Results filed as inconclusive are left out. The source holds several records for some structures; these can differ, active in one and inactive in another. The source made the active and inactive calls. The call rests on the fitted dose curve; in most records, active means well fitted curve in the direction sought with a large enough effect; inconclusive means small, poorly fitted or top-dose-only effect, or another doubt; inactive means no such curve, though single readings can be large; an effect the other way counts as inactive or inconclusive.
Columns and labels:
[1] = biological target: Cytochrome P450 3A7 (Homo sapiens) (UniProt P24462); test: Cytochrome P450 family 3 subfamily A member 7 (CYP3A7) small molecule antagonists: luciferase biochemical qHTS assay (AID 1963596); further: on the % scale 0 is the no-effect control and ±100 the full control effect; nearly all actives have a fitted effect of over 40% in size
Cytochrome P450 3A7 (Homo sapiens), sequence (P24462 whole entry, looked up): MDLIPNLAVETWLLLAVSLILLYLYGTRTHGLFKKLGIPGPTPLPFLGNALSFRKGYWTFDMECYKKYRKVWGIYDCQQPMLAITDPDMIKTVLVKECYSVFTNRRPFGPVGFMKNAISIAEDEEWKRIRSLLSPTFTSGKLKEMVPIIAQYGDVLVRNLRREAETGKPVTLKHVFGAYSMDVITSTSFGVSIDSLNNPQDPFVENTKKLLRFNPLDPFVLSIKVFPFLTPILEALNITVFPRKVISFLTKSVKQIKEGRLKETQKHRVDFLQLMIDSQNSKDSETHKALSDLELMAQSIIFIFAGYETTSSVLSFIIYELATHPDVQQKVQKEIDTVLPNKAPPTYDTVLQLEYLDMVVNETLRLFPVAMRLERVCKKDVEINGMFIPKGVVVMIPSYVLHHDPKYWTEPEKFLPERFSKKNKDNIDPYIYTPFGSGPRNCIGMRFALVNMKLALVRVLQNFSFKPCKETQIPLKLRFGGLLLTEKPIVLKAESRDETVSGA
Method in brief: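 Luminescence from luciferin released by CYP3A7 from a proluciferin substrate, read 20 min after detection reagent. Compound and enzyme-substrate mix sat 10 min before NADPH regeneration solution; reaction ran 1 h at room temperature.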

[2] = Viability qHTS for spleen associated tyrosine kinase inhibitor (SYKi) naive MV4-11 cells (AID 1963823); further: nearly all actives have a fitted effect of over 40% in size; further: potency means the concentration at half of the fitted maximal effect
Method in brief: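 In this viability screen, compounds acted on SYK inhibitor naive MV4-11 cells for three days (72 hr, 37 C). Remaining viable cells were measured by CellTiter-Glo luminescence following a 10 min room-temperature development.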

[3] = Viability qHTS for spleen associated tyrosine kinase inhibitor (SYKi) drug resistant MV4-11 cells (AID 1963824); further: nearly all actives have a fitted effect of over 35% in size; further: potency means the concentration at half of the fitted maximal effect
Method in brief: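 SYK-inhibitor-resistant MV4-11 AML cells were seeded at 500 per well onto compound and cultured 72 hours (37 °C, 5% CO2). CellTiter-Glo was then added, and after 10 min at room temperature, luminescence gave viability.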

[4] = Quantitative highthroughput screen to assess conditional lethalithy of SEM cells grown in RPMI1640 with unreated serum (RPMI+s) (AID 1963883); further: potency means the concentration at half of the fitted maximal effect; nearly all actives have a fitted effect of over 35% in size
Method in brief: (§1)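 Each medium arm—HPLM with 10% dialyzed FBS, or RPMI1640 with 5 mM glucose and 10% untreated or dialyzed FBS—was screened against an 11-point, 3-fold compound titration for 48 h at 37 °C, with CellTiter-Glo luminescence as endpoint.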

[5] = Quantitative highthroughput screen to assess conditional lethalithy of SEM cells grown in RPMI1640 with dialyzed fetal bovine serum (RPMI+ds) (AID 1963884); further: potency means the concentration at half of the fitted maximal effect; nearly all actives have a fitted effect of over 35% in size
Method in brief: as §1

[6] = Cellular viability qHTS for adrenocortical cancer (ACC) cell line SW-13 (AID 1963989); conditions: SW-13 ACC cells viability, CellTiter-Glo, 48 h; activity (max response): stronger effect = lower value; further: nearly all actives have a fitted effect of over 65% in size; further: potency means the concentration at half of the fitted maximal effect;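 on activity (max response): cells grown in serum-free medium with ITS supplement; on the % scale 0 is the no-effect control and ±100 the full control effect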
Method in brief: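 Viability was read as CellTiter-Glo luminescence after 48 h compound treatment (up to 46 uM final) of SW-13 cells grown serum-free; titration curves were fit with a four-parameter logistic model to give IC50 and efficacy.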

[7] = Cellular viability qHTS for adrenocortical cancer (ACC) cell line NCI-H295R (AID 1963990); further: nearly all actives have a fitted effect of over 60% in size; further: potency means the concentration at half of the fitted maximal effect;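 on activity change, negative = viability loss: 0% = DMSO only wells and -100% = full killing with cytotoxic reference compound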
Method in brief: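 CellTiter-Glo ATP luminescence, read 48 h after compound addition, measured viability of NCI-H295R adrenocortical cells grown serum-free with ITS. Final concentrations spanned up to 46 uM. Data normalized to DMSO and doxorubicin, fitted for IC50 and maximal response.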

COC(=O)Nc1nc2ccc(Sc3ccccc3)cc2[nH]1
inactive: Potency [1]
active: Potency [2] 372 nM | Potency [3] 417 nM | Potency [4] 2.35 µM | Potency [5] 2.96 µM | Potency [6] 184 nM and 316 nM | Potency [7] 130 nM and 316 nM

CC(C)c1c2cc(-c3ccnc(NC4CCC(NC5CCOCC5)CC4)n3)ccc2nn1C (stereo unspecified)
active: Potency [2] 130 nM and 105 nM | Potency [3] 116 nM and 83.3 nM | Potency [6] 282 nM
inactive: Potency [1]

COc1ccccc1N1CCN(CCCNc2cc(=O)n(C)c(=O)n2C)CC1
inactive: Potency [1] | Potency [2] | Potency [3] | activity (max response) [6] 2.85%

OC[C@H]1O[C@H](O[C@]2(CCl)O[C@H](CCl)[C@@H](O)[C@@H]2O)[C@H](O)[C@@H](O)[C@H]1Cl
inactive: Potency [1] | Potency [2] | Potency [3] | activity (max response) [6] -4.41%

CCCc1ncc(C[n+]2ccccc2C)c(N)n1
inactive: Potency [1] | Potency [2] | Potency [3] | activity (max response) [6] -17.3%

O=c1cc(CO)occ1O
inactive: Potency [1] | Potency [2] | Potency [3] | activity (max response) [6] 13.4%

N[C@@H](COP(=O)(O)O)C(=O)O
inactive: Potency [1] | Potency [2] | Potency [3] | activity (max response) [6] -3.07%

C[C@H](N)[C@H](O)c1cccc(O)c1
inactive: Potency [1] | Potency [2] | Potency [3] | activity (max response) [6] 0.409% | Potency [7]

CC(=O)OCC(COC(C)=O)OC(C)=O
inactive: Potency [1] | Potency [2] | Potency [3] | activity (max response) [6] 3.85% | Potency [7]

CC(O)COc1ccccc1 (stereo unspecified)
inactive: Potency [1] | Potency [2] | Potency [3] | activity (max response) [6] 5.91% | Potency [7]

C[N+](C)(C)CCCCCCCCCC[N+](C)(C)C
inactive: Potency [1] | Potency [2] | Potency [3] | activity (max response) [6] 14.5% | Potency [7]

C=C1[C@H](CO)[C@@H](O)C[C@@H]1n1cnc2c(=O)[nH]c(N)nc21
inactive and 16.4 µM (active): Potency [2]
inactive: Potency [1] | Potency [3] | activity (max response) [6] -5.41% | Potency [7]

C[C@H]1C[C@H](O)c2ccsc2S1(=O)=O
inactive: Potency [1] | Potency [2] | Potency [3] | activity (max response) [6] 10.4% | Potency [7]

N[C@@H](CSSC[C@H](N)C(=O)O)C(=O)O
inactive: activity change, negative = inhibition [1] 0.172% [at 0.91 µM] | viability (% of control) [2] 68.4% [at 0.588 µM] | viability, % of control [3] 76.8% [at 0.588 µM] | activity (max response) [6] 5.04% | activity change, negative = viability loss [7] -0.603% [at 0.587 µM]

CN1Cc2cc(C(=O)N3CCC(C4CCNCC4)CC3)ccc2NC(CC(=O)O)C1=O (stereo unspecified)
inactive: Potency [1] | Potency [2] | Potency [3] | activity (max response) [6] 10.5% | Potency [7]

COc1cc(/C=C/C(N)=O)cc(OC)c1OC
inactive: Potency [1] | Potency [2] | Potency [3] | activity (max response) [6] 17.9% | Potency [7]

O=C(OOC(=O)c1ccccc1)c1ccccc1
inactive: Potency [1] | Potency [2] | Potency [3] | activity (max response) [6] 0.27% | Potency [7]

O=C(N[C@H]1CCC[C@H](CO)C1)C1CCN(c2nc3cc(Cl)c(-c4ccc(Cl)cc4)cc3o2)CC1
active: Potency [2] 16600 nM | Potency [3] 16600 nM | Potency [7] 12.6 µM
inactive: Potency [1] | activity (max response) [6] -10.9%

CCCCCCCCCCCCCCCCO
inactive: Potency [1] | Potency [2] | Potency [3] | activity (max response) [6] 10.1% | Potency [7]

CC(=O)Nc1nnc(S(N)(=O)=O)s1
inactive: Potency [1] | Potency [2] | Potency [3] | activity (max response) [6] 5.04% | Potency [7]

CCCCS(=O)(=O)N[C@@H](Cc1ccc(OCCCCC2CCNCC2)cc1)C(=O)O
inactive: Potency [1] | Potency [2] | Potency [3] | activity (max response) [6] 11.9% | Potency [7]

NC(CSCC(=O)O)C(=O)O (stereo unspecified)
inactive: Potency [1] | Potency [2] | Potency [3] | activity (max response) [6] -12% | Potency [7]

O[C@@H]1CO[C@H]2[C@@H]1OC[C@@H]2O
inactive: Potency [1] | Potency [2] | Potency [3] | activity (max response) [6] -0.327% | Potency [7]

COCC(=O)Nc1c(I)c(C(=O)NCC(O)CO)c(I)c(C(=O)N(C)CC(O)CO)c1I (stereo unspecified)
active: Potency [2] 0.9 nM
inactive: Potency [1] | Potency [3] | activity (max response) [6] -3.53% | Potency [7]

O=C(O)CCNC(=O)c1ccccc1
inactive: Potency [1] | Potency [2] | Potency [3] | activity (max response) [6] 1.23% | Potency [7]

CC[C@H]1CN2CCc3cc(OC)c(OC)cc3[C@@H]2C[C@@H]1C[C@H]1NCCc2cc(OC)c(OC)cc21
active: Potency [2] 106 nM and 83.3 nM | Potency [3] 133 nM and 93.4 nM | Potency [6] 231 nM and 447 nM | Potency [7] 146 nM and 282 nM
inactive: Potency [1]

Reference: PubChem BioAssay (NCATS)
